Measured values as given in the supplement of paper PMC11732987, “Enantioselective OTUD7B fragment discovery through chemoproteomics screening and high-throughput optimisation” (Communications Chemistry, 2025).

Key:
Experiment in all cases: log2 ratio of Biotin-Ahx-Ub-VS probe labelling (fragment/DMSO); higher = less target engagement (more negative = stronger competition), active = hit call of the paper (q ≤ 0.05, log2 ratio ≤ -1)
Settings in all cases: compound concentration: 200 uM; treatment time: 3 h
OTUD6B = molecular target: T1, OTUD6B (UniProt Q8N6M0)
T1 sequence (whole entry): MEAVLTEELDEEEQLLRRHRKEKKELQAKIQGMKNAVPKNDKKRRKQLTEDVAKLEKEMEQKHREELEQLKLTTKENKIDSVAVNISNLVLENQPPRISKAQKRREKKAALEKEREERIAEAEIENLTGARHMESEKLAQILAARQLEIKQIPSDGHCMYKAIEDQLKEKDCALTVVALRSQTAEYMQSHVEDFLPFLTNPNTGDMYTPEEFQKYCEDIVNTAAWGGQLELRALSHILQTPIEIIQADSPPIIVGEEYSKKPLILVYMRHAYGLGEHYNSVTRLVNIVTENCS
In short: (§1)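 HEK293T lysate, 495 µg per sample in Tris/CHAPS/IGEPAL buffer with protease inhibitors, was treated in triplicate with fragment at 200 µM or vehicle for 3 h and then with Biotin-Ahx-Ub-VS at 0.5 µM final for 1 h. Labelled DUBs were NeutrAvidin-enriched, digested with LysC and trypsin, and run by diaPASEF LC-MS/MS. Spectronaut label-free quantities were global-median-normalised, and values are average log2 fragment/vehicle ratios by unpaired t-test on proteins with ≥2 unique peptides.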

OTUD7B = molecular target: T2, OTUD7B (UniProt Q6GQQ9)
T2 sequence (whole entry): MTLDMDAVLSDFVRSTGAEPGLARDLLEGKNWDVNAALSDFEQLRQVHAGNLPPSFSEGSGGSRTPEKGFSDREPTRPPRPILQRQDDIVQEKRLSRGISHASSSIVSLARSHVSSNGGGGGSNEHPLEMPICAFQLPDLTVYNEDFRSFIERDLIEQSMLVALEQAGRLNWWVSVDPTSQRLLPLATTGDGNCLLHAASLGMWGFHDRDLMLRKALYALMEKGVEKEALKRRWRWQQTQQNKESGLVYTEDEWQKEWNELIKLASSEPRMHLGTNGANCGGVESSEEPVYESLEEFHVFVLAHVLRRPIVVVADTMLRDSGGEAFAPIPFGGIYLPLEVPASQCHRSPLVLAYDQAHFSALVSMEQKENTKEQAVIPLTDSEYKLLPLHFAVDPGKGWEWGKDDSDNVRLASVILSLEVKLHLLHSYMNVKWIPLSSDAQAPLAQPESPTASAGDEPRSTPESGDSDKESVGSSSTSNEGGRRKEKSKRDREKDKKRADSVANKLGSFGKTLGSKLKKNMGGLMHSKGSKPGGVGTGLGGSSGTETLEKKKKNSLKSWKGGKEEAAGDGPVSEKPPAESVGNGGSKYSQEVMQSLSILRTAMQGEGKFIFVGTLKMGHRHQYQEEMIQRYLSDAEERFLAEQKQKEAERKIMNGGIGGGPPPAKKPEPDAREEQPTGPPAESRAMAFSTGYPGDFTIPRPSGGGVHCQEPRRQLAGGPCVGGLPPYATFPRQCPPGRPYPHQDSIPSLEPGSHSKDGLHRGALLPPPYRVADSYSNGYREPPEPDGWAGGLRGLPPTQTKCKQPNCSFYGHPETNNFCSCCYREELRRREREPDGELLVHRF
In short: as §1

PRPF8 = PRPF8 (UniProt Q6P2Q9)
In short: as §1

PSMD7 = molecular target: T3, PSMD7 (UniProt P51665)
T3 sequence (whole entry): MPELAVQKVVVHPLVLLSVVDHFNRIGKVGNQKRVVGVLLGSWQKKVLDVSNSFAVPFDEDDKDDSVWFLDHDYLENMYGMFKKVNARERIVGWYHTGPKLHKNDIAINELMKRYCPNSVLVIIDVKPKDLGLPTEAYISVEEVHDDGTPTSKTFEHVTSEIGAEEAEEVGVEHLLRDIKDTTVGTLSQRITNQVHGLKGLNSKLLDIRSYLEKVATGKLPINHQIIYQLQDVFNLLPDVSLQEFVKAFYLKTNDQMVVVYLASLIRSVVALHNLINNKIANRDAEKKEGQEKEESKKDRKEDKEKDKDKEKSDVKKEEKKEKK
In short: as §1

UCHL1 = UCHL1 (UniProt P09936)
In short: as §1

UCHL3 = molecular target: T4, UCHL3 (UniProt P15374)
T4 sequence (whole entry): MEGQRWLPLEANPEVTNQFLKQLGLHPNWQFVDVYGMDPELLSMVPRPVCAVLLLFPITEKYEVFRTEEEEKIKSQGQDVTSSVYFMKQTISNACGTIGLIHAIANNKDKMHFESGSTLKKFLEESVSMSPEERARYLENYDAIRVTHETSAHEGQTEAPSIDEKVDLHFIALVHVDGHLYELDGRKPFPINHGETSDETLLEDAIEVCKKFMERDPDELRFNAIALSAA
In short: as §1

UCHL5 = molecular target: T5, UCHL5 (UniProt Q9Y5K5)
T5 sequence (whole entry): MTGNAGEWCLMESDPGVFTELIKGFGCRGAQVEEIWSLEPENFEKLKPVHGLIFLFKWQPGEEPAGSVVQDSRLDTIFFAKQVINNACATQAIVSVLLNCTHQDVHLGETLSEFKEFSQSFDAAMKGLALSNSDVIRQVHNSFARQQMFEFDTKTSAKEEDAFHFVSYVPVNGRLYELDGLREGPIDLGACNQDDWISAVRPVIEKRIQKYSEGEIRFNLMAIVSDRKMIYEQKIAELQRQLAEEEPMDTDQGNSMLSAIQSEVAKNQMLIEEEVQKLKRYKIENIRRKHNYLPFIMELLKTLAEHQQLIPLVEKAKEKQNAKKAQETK
In short: as §1

USP10 = USP10 (UniProt Q14694)
In short: as §1

USP15 = molecular target: T6, USP15 (UniProt Q9Y4E8)
T6 sequence (whole entry): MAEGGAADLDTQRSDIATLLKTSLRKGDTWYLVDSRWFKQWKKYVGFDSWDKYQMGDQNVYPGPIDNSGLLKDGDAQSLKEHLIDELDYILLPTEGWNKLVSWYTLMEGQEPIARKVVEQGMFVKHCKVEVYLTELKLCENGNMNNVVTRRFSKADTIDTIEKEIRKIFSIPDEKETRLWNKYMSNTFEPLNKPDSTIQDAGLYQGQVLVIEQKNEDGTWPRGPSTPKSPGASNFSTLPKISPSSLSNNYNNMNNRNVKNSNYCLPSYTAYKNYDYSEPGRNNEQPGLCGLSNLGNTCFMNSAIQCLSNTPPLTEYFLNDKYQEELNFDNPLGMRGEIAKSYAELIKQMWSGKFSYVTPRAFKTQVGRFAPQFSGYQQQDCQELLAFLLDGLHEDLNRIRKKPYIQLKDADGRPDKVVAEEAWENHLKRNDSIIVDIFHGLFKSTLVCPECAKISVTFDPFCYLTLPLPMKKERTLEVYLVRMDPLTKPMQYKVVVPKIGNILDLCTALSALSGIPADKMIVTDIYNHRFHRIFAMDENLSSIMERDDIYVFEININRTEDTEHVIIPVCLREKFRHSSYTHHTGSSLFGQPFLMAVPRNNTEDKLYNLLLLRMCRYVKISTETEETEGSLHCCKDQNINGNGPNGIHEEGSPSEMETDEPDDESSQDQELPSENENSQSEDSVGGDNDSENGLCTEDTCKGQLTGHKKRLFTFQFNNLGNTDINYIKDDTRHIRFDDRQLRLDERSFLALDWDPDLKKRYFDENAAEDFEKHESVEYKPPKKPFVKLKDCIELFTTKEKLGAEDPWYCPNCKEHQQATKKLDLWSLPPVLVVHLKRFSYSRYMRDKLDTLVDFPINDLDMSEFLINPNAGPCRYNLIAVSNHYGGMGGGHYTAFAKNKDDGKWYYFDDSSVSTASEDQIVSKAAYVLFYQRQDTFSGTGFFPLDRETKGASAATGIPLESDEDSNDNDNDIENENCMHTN
In short: as §1

USP16 = USP16 (UniProt Q9Y5T5)
In short: as §1

Measured: log2 ratio of Biotin-Ahx-Ub-VS probe labelling

Chain of USP10 (Q14694 whole entry): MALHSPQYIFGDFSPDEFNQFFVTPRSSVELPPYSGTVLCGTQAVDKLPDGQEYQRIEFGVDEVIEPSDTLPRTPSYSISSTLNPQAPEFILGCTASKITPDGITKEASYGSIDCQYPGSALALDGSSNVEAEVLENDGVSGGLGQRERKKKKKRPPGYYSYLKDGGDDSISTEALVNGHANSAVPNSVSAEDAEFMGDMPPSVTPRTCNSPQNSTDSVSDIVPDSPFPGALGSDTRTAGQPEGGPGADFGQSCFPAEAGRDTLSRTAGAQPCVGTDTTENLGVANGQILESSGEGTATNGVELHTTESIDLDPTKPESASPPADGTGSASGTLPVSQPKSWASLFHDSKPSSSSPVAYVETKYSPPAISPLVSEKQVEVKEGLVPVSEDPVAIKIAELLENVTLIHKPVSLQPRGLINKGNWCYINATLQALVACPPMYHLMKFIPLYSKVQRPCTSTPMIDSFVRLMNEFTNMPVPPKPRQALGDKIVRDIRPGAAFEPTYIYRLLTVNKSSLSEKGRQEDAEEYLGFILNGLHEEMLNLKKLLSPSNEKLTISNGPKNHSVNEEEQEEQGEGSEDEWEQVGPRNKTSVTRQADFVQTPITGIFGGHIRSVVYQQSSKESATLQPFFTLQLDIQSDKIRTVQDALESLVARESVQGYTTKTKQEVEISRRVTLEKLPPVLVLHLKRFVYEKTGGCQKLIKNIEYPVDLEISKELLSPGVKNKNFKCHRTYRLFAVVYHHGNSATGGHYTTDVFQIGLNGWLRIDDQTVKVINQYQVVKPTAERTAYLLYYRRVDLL
Chain of UCHL1 (P09936 whole entry, looked up): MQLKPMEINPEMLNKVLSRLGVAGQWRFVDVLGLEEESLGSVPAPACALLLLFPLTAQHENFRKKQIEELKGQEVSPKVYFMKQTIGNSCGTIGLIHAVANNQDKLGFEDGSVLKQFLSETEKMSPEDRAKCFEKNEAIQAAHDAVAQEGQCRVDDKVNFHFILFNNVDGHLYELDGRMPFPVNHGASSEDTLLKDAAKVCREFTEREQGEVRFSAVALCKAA
Chain of USP16 (Q9Y5T5 whole entry, looked up): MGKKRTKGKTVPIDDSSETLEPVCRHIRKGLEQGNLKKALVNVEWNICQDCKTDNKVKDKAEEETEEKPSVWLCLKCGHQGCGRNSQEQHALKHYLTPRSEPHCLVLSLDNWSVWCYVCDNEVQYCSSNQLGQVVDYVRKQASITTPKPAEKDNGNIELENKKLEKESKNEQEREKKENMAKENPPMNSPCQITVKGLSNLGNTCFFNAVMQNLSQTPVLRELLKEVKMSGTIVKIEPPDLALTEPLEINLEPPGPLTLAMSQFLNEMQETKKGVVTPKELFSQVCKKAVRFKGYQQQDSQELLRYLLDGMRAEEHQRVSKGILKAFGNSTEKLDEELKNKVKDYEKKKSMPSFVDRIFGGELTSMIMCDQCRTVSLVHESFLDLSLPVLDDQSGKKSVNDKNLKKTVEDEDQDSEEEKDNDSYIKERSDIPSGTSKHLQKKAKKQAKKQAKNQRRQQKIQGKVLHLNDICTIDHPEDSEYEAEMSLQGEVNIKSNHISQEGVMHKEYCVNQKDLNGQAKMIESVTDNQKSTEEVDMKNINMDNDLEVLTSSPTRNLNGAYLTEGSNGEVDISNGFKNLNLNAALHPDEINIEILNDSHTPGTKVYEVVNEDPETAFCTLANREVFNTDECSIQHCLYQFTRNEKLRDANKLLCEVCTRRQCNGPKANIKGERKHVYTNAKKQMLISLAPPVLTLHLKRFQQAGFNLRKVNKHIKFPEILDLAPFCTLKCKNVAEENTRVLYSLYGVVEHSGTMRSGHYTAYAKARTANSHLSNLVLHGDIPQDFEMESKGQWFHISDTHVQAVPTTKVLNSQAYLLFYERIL

O=C(CCl)N1CCC(O)(Cc2ccc(F)cc2)C1 (stereo not given)
inactive: OTUD6B 0.0617 | OTUD7B -0.082 | PRPF8 -0.0432 | PSMD7 -0.209 | UCHL3 0.0281 | UCHL5 0.116 | USP10 -0.309 | USP15 -0.149 | USP16 0.246
active: UCHL1 -1.12
